# In PubChem BioAssay AID588473 (Sanford-Burnham Center for Chemical Genomics, 2011):
# The whole screen tested about 350,000 compounds, of which about 1,600 (0.46%) were called active.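 Rule for the calls: active = activation of at least 50%, plus an integration ratio under a set limit after plate pattern correction; inactive = the rest.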 The list comes from a sample in which actives are over-represented; it also holds similar structures and randomly drawn compounds.
# Tested on: CRF-binding protein / CRF receptor 2 complex (human)
# Experiment: agonists of CRF-BP/CRF-R2 complex, primary screen, cell-based, HEK293, calcium dye fluorescence, uHTS (AID 588473);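 note: plate controls were neutral control wells without compound for no effect and CRF at EC100 for full effect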
# Details: calcium dye fluorescence (FLIPR), at 13.2 µM, active compounds read high, percent of saturating CRF peptide response
row,Compound,activation
1,CC(C)(C)Nc1c(-c2cccs2)nc2ccccn12,-0.46% (inactive)
2,CC1CCCCC1NCC(=O)Nc1ccccc1C(=O)Nc1ccccc1 (stereo not given),-2.89% (inactive)
3,NC(N)=Nc1nc2ccc(Br)cc2c(=O)[nH]1,-1.35% (inactive)
4,CCNC(=S)N1CCN(S(=O)(=O)c2ccc(Cl)s2)CC1,3.39% (inactive)
5,COc1ccc(C)cc1NC(=O)CSc1nc(SC)ns1,-0.91% (inactive)
6,CCN(CC)CCCC(C)n1c2nc(=O)[nH]c(=O)c-2nc2cc(Cl)ccc21 (stereo not given),192% (active)
7,CCCN(CCC)c1nc2c(C)cccn2c(=O)c1/C=C1/SC(=S)N(Cc2ccco2)C1=O,36.9% (inactive)
8,COCCCNC(=O)[C@H]1N2C(=O)c3ccccc3C2SC1(C)C (stereo not given in full),53.6% (active)
9,CC(C)NS(=O)(=O)c1ccc(NC(=O)C2CCCCC2)cc1,1.98% (inactive)
10,CCOC(=O)NC(=O)C(=CNc1cccc(OC)c1)C(=O)NC(=O)OCC,2.88% (inactive)
11,CCOC(=O)c1c(NC(C)=O)sc2c(O)c(Br)ccc12,1.34% (inactive)
12,CC(NC(=O)c1ccc(Cl)cc1)C(=O)N1CCCCC1 (stereo not given),0.19% (inactive)
13,COC(=O)c1ccc(C(=O)OC)c(NC(=S)N2CCN(c3cc(Cl)ccc3C)CC2)c1,2.16% (inactive)
14,COc1ccc(CNC(=O)CN2CCC(n3nnc4cc(F)ccc43)CC2)cc1,0.03% (inactive)
15,CCOC(=O)N1CCN(C(=O)c2nn(-c3ccc(C)cc3)c(=O)c3c2c2ccccc2n3C)CC1,3.98% (inactive)
16,O=S1(=O)C=C(SCCN2CCCC2)c2ccccc21,0.69% (inactive)
17,COc1cc(NC(=O)c2ccccc2NS(=O)(=O)c2ccc(Cl)s2)cc(OC)c1,59.3% (active)
18,N#C/C(=C\C1=C(N2CCOCC2)C(=C\c2ccccc2)/CC1)C(=O)Nc1ccccc1F,10.9% (inactive)
19,Cc1ccc2c(c1)nnc1nnc(SCC(=O)O)n12,187% (active)
20,COc1ccc([C@H]2CC(=O)C=C(/C=C/c3ccc(Cl)cc3)C2)cc1,2.34% (inactive)
21,CCOc1cc(/C=N/NC(=O)c2c(C)nc3ccc(Cl)cn23)ccc1O,-0.91% (inactive)
22,O=C1NC(Nc2nc3ccccc3s2)(C(F)(F)F)C(=O)N1C1CCCCC1 (stereo not given),-0.92% (inactive)
23,C[n+]1ccc(/C=C/c2c[nH]c3ccccc23)cc1,61.1% (active)

row,Compound,activation
1,CC1(C)O[C@H]2CC(=O)OCC23[C@H]2CC[C@@]4(C)[C@H](c5ccoc5)OC(=O)[C@H]5O[C@]54[C@]2(C)C(=O)C[C@@H]13 (stereo not given in full),1.6% (inactive)
2,O=C(Nc1ccccc1C(F)(F)F)N1CCCC1c1cccnc1 (stereo not given),0.09% (inactive)
3,O=c1oc2ccccc2c(=O)c2ccccc12,0% (inactive)
4,C=CCOc1ccc(C2/C(=C(\O)c3c(C)[nH]c(C(=O)OC)c3C)C(=O)C(=O)N2CCN(C)C)cc1 (stereo not given),-2.8% (inactive)
5,Oc1ccc(-c2nncn2-c2ccccc2)cc1,0.43% (inactive)
6,Cc1cccc(N(C)C(=O)CN2C(=O)COc3ccc(S(=O)(=O)N4CCCCCC4)cc32)c1,21.6% (inactive)
7,COc1ccc(C(=O)OCC(=O)NCC2CCCCC2)cc1S(=O)(=O)N1CCCc2ccccc21,1.36% (inactive)
8,COc1cccc2cc(S(=O)(=O)c3ccc(C)cc3)/c(=N/NS(=O)(=O)c3ccc(C)cc3)oc12,2.38% (inactive)
9,CCO[C@H]1OC(C(=O)N2CCN(Cc3ccccc3)CC2)=C[C@@H](c2cn(C(C)=O)c3ccccc23)[C@@H]1CCCO,-0.99% (inactive)
10,CCCCCCCCNS(=O)(=O)CCNC1CCCCC1,-0.59% (inactive)
11,O=C(Nc1cccc(Cl)c1)Nc1ccccc1NS(=O)(=O)c1cccs1,38.9% (inactive)
12,CCOC(=O)/C(C#N)=C/c1ccc(N2CCCCC2)cc1,69.9% (active)
13,CCC(C(=O)Nc1ccc(C(C)C)cc1)c1ccccc1 (stereo not given),84.3% (active)
14,COc1ccc(C(=O)NNC(=S)NC(=O)c2ccccc2)cc1,123% (active)
15,Cc1cccc(OCC(=O)Nc2ccc(NC(=O)c3ccco3)c(C)c2)c1,0.25% (inactive)
16,O=C1/C(=C/c2ccc(F)cc2)SC(=S)N1NS(=O)(=O)c1ccccc1,-2.42% (inactive)
17,CCCc1c(C(=O)N/N=C(\C)CCc2ccc(OC)cc2)nnn1-c1nonc1N,-0.36% (inactive)
18,CCC(C)(C)NC(=O)/C=C/c1cc(OC)c(OC)c(S(=O)(=O)N2CCc3ccccc32)c1,3.27% (inactive)
19,Cc1cc(Cl)ccc1C(=O)C1CCCN(C(=O)c2ccc3c(c2)OCO3)C1 (stereo not given),-0.83% (inactive)
20,CCc1nnc(NC(=O)CSc2nc(SC)ns2)s1,113% (active)
21,Nc1nc(SCC(=O)NCCN2CCOCC2)nc2sc3c(c12)CCC3,2.46% (inactive)
22,CC(=O)Nc1ccc(S(=O)(=O)N(C)c2ccc(OCC(=O)OCC(=O)N3CCCCC3)cc2)cc1,-1.11% (inactive)
23,Cc1cccc(C(C)C)c1NC(=O)COC(=O)C1CC(=O)N(Cc2ccccc2)C1 (stereo not given),-1.23% (inactive)

row,Compound,activation
1,CC1Cc2nc(SCC(=O)Nc3ccccc3F)n(C)c(=O)c2S1 (stereo not given),-2.32% (inactive)
2,COc1ccc(C(=O)NC(=S)NNC(=O)CCc2ccccc2)cc1,68.5% (active)
3,CN(C(=O)COC(=O)c1ccc(Br)o1)c1c(N)n(Cc2ccccc2)c(=O)[nH]c1=O,1.22% (inactive)
4,CC1=CC2=NC(=O)/C(=C/c3coc4ccccc4c3=O)C(=N)N2O1,147% (active)
5,CCn1c(=O)c2ccccc2n(CC(=O)N2CCCc3ccccc32)c1=O,0.82% (inactive)
6,O=C(CN1CCN(C2CCS(=O)(=O)C2)CC1)N1N=C(c2ccc(Cl)cc2)CC1c1ccco1 (stereo not given),0.41% (inactive)
7,CCN1/C(=C\c2ccc3ccccc3[n+]2CC)Sc2cc(C)ccc21,200% (active)
8,CCOc1ccccc1C1CC(c2ccccc2)Nc2nc(N)nn21 (stereo not given),8.41% (inactive)
9,CC/C(=N\O)C(C)(C)/[N+]([O-])=C/c1ccc(Br)cc1,0.05% (inactive)
10,CCCCCCCCCCCCN1C(=O)CSC1c1cccnc1 (stereo not given),1.06% (inactive)
11,O=C(CCN1CCN(c2ccccc2)CC1)NNC(=S)Nc1ccccc1,-0.17% (inactive)
12,O=[N+]([O-])c1cc(Br)c(O)c(/C=N/Nc2nc3ccccc3s2)c1,82.8% (active)
13,Cc1ccc(CNC(=O)c2ccc3c(c2)S(=O)(=O)c2ccccc2C3=O)cc1,-0.74% (inactive)
14,CCOc1ccc2nc(C(=O)N3CCCC(C)C3)sc2c1 (stereo not given),0.48% (inactive)
15,COc1cc(SC#N)ccc1N=Cc1c(C)[nH]n(-c2ccc(C)cc2)c1=O,-2.61% (inactive)
16,CCCCN1C(=O)C(CC(=O)NCc2cccs2)CC(C(=O)N2CCOCC2)=C1C (stereo not given),-1.86% (inactive)
17,Cc1ccc(-n2c(C)cc(C(=O)CSc3nnc4ccccn34)c2C)cc1,-0.98% (inactive)
18,CC(C)n1c(CN2CCN(Cc3ccccc3)CC2)nc2ccccc21,1.04% (inactive)
19,C[C@H]1NS(=O)(=O)c2cc(Cl)ccc2O[C@@H]1c1ccccc1,-0.01% (inactive)
20,COC(=O)c1cc(C(=O)OCC(=O)Nc2cc(C)on2)cc([N+](=O)[O-])c1,-3.69% (inactive)
21,O=C(CCc1nc(-c2ccccc2)no1)Nc1cccc(C(=O)NC2CC2)c1,-1.3% (inactive)
22,Cc1ccnc2nc(C(=O)OCC(=O)N(CC(C)C)CC(C)C)nn12,3.18% (inactive)
23,Cn1cccc1/C=C1\SC(=S)N(NC(=O)c2ccc(Cl)cc2)C1=O,0.66% (inactive)

row,Compound,activation
1,CN(CC(=O)Nc1ccc(C(N)=O)cc1)S(=O)(=O)c1ccc2c(c1)OCCO2,3.57% (inactive)
2,CCOC(=O)c1ccc(N/C(=N/S(=O)(=O)c2ccccc2)c2ccccc2)cc1,-1.91% (inactive)
3,CCOc1ccc2nc(NCCNC(=O)C(C)(C)C)c(C)cc2c1,0.31% (inactive)
4,COc1cc(CCC(=O)OCC(=O)Nc2cccc(S(N)(=O)=O)c2)cc(OC)c1OC,1.86% (inactive)
5,CC1COc2ccccc2N1S(=O)(=O)c1ccccc1 (stereo not given),2.38% (inactive)
6,C=C1CCN([C@@H](Cc2ccccc2)C(=O)N2CCOCC2)S(=O)(=O)c2ccccc21,1.4% (inactive)
7,CCOC(=O)CC1C(=O)NCCN1c1nc2c(C)cccn2c(=O)c1/C=C1\SC(=S)N(C(C)CC)C1=O (stereo not given),177% (active)
8,CCCc1ccc(OCC(=O)NNC(=S)NC(=O)c2ccco2)cc1,60.1% (active)
9,Cc1cc(Nc2ccc(C)c(C)c2)n2ncnc2n1,-1.97% (inactive)
10,CCCN(CC(=O)Nc1ccc(C(N)=O)cc1)CC(=O)Nc1ccccc1C,-1.42% (inactive)
11,COc1cc(N=Cc2c(O)c3ccccc3oc2=O)c(OC)cc1Cl,66.4% (active)
12,COc1ccc(NC(C(=O)Nc2cccc(C(C)=O)c2)c2ccccc2)cc1 (stereo not given),-0.34% (inactive)
13,CC(N=Cc1nc(-c2ccccc2)oc1O)c1ccccc1 (stereo not given),-5.27% (inactive)
14,Cc1ccc(Cl)cc1N1CCN(C(=O)c2cccc3c(=O)c(C)c(-c4ccccc4)oc23)CC1,63.6% (active)
15,O=S(=O)(c1cccc(C(F)(F)F)c1)N1c2ccccc2-n2cccc2C1c1cccnc1 (stereo not given),138% (active)
16,O=C(N1CCOCC1)N1CCOCC1,-0.16% (inactive)
17,CC1=C(C(=O)OC2CCCCC2)C(c2cccnc2)n2ncnc2N1 (stereo not given),-0.1% (inactive)
18,O=C(c1ccccc1)c1ccc(C(=O)N2CCN(c3ccccc3)CC2)cc1,0.4% (inactive)
19,CCN=c1sc(C(=O)Nc2ccccc2)c(C)n1CC,-2.99% (inactive)
20,Cc1csc(=O)n1CC(=O)OCC(=O)N(CC(C)C)c1c(N)n(Cc2ccccc2)c(=O)[nH]c1=O,-0.29% (inactive)
21,CCCn1c(C)cc(/C=C(\C#N)C(=O)OCC(=O)N(C)c2c(N)n(Cc3ccccc3)c(=O)[nH]c2=O)c1C,-1.33% (inactive)
